Consider 28 compounds from PubChem BioAssay (NCATS).

Assay [1] addresses Cellular tumor antigen p53 (Homo sapiens) (UniProt P04637). Kind of assay: Primary qHTS for small molecule compounds that upregulate eGFP-tagged delta133p53alpha (in N-terminal) cells. (AID 2060322).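 Also: series mostly up to about 56 µM; 0% = DMSO vehicle and 100% = reference activator; nearly all actives have a fitted effect of over 75% in size.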 Conditions: NCI-H358 eGFP-delta133p53alpha fluorescence, 24 h; activation: active compounds read high. In a few lines: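 NCI-H358 cells pre-induced 24 h with 10 ng/ml doxycycline to express N-terminal eGFP-delta133p53alpha, then dosed 24 h at 37C without doxycycline; fixed, Hoechst-stained, GFP intensity by laser scanning cytometry, normalized to DMSO (0%) and 57.5 uM 5-azacytidine (100%).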

Assay [2] shares this target. Kind of assay: Primary qHTS for small molecule compounds that upregulate eGFP-tagged delta133p53alpha (in C-terminal) cells. (AID 2060324). Also: potency is read from the fitted curve at half-maximal effect. In a few lines: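 C-terminal eGFP-tagged delta133p53alpha NCI-H358 line; dox-induced (100 ng/ml, 24 h) then plated without dox; compounds pinned in titration, 24 h 37 °C/5% CO2; PFA fix, Hoechst nuclei; GFP by LSC.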
Background: qHTS replaces the single test concentration by a dilution series.

Assay [3] deals with Aldehyde dehydrogenase, mitochondrial (Homo sapiens) (UniProt P05091). Kind of assay: qHTS for Inhibitors of the Aldehyde Dehydrogenase Family (ALDH2) Validation screens (AID 2061302; active = well fitted inhibition curve with a large enough effect; title and protocol of this record describe different tests; also: potency is read from the fitted curve at half-maximal effect).
The nature of assay [4]: qHTS for Inhibitors of the Aldehyde Dehydrogenase Family (ALDH1A2, ALDH1A3, ALDH2, ALDH3A1) (AID 2061307). Also: nearly all actives have a fitted effect of over 50% in size. As to Potency: test system not described further here; potency is read from the fitted curve at half-maximal effect.
Assay [5] has as its target Retinaldehyde dehydrogenase 3 (Homo sapiens) (UniProt P47895). Kind of assay: qHTS for Inhibitors of the Aldehyde Dehydrogenase Family (ALDH1A3) Confirmatory screens (AID 2061311). Also: nearly all actives have a fitted effect of over 60% in size. Also: potency is read from the fitted curve at half-maximal effect.
The target of assay [6] is Retinal dehydrogenase 2 (Homo sapiens) (UniProt O94788). Kind of assay: qHTS for Inhibitors of the Aldehyde Dehydrogenase Family (ALDH1A2) Confirmation screens (AID 2061314). Also: % is scaled to controls: 0 for no effect and ±100 for the full control effect; nearly all actives have a fitted effect of over 65% in size.
Assay [7] has as its target Aldehyde dehydrogenase 1A1 (Homo sapiens) (UniProt P00352). Kind of assay: qHTS for Inhibitors of the Aldehyde Dehydrogenase Family (ALDH1A1) Confirmatory screens (AID 2061316). Also: nearly all actives have a fitted effect of over 65% in size. Also: potency is read from the fitted curve at half-maximal effect.
Assay [8] deals with Aldehyde dehydrogenase, mitochondrial (Homo sapiens) (UniProt P05091). Kind of assay: qHTS for Inhibitors of the Aldehyde Dehydrogenase Family (ALDH2) Primary screen (AID 2061308).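 Also: plate controls were vehicle for no effect and reference inhibitor for full effect; nearly all actives have a fitted effect of over 55% in size.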
Assay [9] has as its target Retinaldehyde dehydrogenase 3 (Homo sapiens) (UniProt P47895). Kind of assay: qHTS for Inhibitors of the Aldehyde Dehydrogenase Family (ALDH1A3) Validation screen (AID 2061312). Also: % is scaled to controls: 0 for no effect and ±100 for the full control effect; nearly all actives have a fitted effect of over 45% in size.
Assay [10] shares this target. Kind of assay: qHTS for Inhibitors of the Aldehyde Dehydrogenase Family (ALDH1A3) Primary screen (AID 2061315).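 Also: plate controls were DMSO vehicle for no effect and reference inhibitor for full effect.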
Assay [11] is described as follows: BET inhibitor-based combinations targeting novel dependencies in MECOM-rearranged (r) AML: OCI-AML3 cell line (AID 2202232).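 Also: series mostly up to about 46 µM; plate controls were DMSO vehicle wells for no effect and wells without cells for full effect; nearly all actives have a fitted effect of over 35% in size.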 Conditions: Potency: OCI-AML3 viability. A digest of the protocol: (§1)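 A 48 hr incubation preceded viability reading by CellTiter-Glo, with 15 min room-temperature development. Dose series had 11 points; normalization used DMSO and empty wells; AUC was computed and mean-centered per line as Z-AUC.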

Assay [12] in a line: BET inhibitor-based combinations targeting novel dependencies in MECOM-rearranged (r) AML: MV-4-11 cell line (AID 2202233).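 Also: plate controls were DMSO for no effect and blank wells for full effect; nearly all actives have a fitted effect of over 45% in size.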 A digest of the protocol:
(§2)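 Each compound is tested in an 11-point concentration series against 500 seeded cells/well for 48 hr. The luminescent viability signal is normalized to DMSO and blank wells, then reduced to AUC and a cell-line-centred Z-AUC.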

Assay [13] is described as follows: BET inhibitor-based combinations targeting novel dependencies in MECOM-rearranged (r) AML: HNT-34 cell line (AID 2202234).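 Also: plate controls were vehicle wells for no effect and cell-free wells for full effect; nearly all actives have a fitted effect of over 35% in size.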 In a few lines:
as §2

A short description of assay [14]: BET inhibitor-based combinations targeting novel dependencies in MECOM-rearranged (r) AML: AML-191 cell line (AID 2202236;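 also: plate controls were vehicle wells for no effect and wells without cells for full effect; nearly all actives have a fitted effect of over 35% in size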). A digest of the protocol: as §1
A short description of assay [15]: BET inhibitor-based combinations targeting novel dependencies in MECOM-rearranged (r) AML: AML-194 cell line (AID 2202237;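 also: plate controls were vehicle wells for no effect and wells without cells for full effect; nearly all actives have a fitted effect of over 40% in size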). A digest of the protocol:
as §1

Assay [16] deals with Aldehyde dehydrogenase, mitochondrial (Homo sapiens) (UniProt P05091). Kind of assay: qHTS for Inhibitors of the Aldehyde Dehydrogenase Family (ALDH2) Confirmatory screens (AID 2061303; active = well fitted inhibition curve with a large enough effect; title and protocol of this record describe different tests; also: % is scaled to controls: 0 for no effect and ±100 for the full control effect; nearly all actives have a fitted effect of over 45% in size).

Where “and” joins values, the source holds several entries; their conditions need not be identical. Identical values can stand only once. Results filed as inconclusive are left out. Values without a mark were called inactive. Calls of active or inactive are those of the source. Unless noted, calls follow the shape of the dose curve; as a rule, active = well fitted curve in the direction sought with a large enough effect; inconclusive = small, poorly fitted or top-dose-only effect, or another doubt; inactive = no such curve, though single readings can be large; an effect the other way counts as inactive or inconclusive.

Sequence of Cellular tumor antigen p53 (Homo sapiens) (P04637 whole entry, looked up): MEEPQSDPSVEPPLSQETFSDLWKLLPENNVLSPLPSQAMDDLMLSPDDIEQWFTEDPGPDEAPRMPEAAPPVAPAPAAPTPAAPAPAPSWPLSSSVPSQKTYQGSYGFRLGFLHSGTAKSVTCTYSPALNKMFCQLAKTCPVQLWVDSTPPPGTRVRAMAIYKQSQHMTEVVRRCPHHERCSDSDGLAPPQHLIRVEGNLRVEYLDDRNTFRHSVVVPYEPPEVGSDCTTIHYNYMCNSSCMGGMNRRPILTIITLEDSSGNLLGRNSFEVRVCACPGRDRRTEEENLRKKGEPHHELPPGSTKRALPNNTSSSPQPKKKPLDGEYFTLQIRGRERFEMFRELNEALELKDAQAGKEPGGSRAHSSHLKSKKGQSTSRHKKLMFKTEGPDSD

`CN1CCc2cc(O)cc3c2[C@H]1Cc1ccc(O)c(O)c1-3`: in [1], the activation is -32.2%. Moreover, the Potency result in assay [2], in assay [3], in [4], in [6] and in [7] was “inactive” each time. Also, the Potency in assay [5] was 12.7 µM (active).

For `O=C(N[C@H]1CN2CCC1CC2)c1ccc(Cl)cc1`, in assay [1], the activation is 0.903% and 6.33% and -27.4%. Besides, the Potency entry in assay [2], in assay [3], in [8], in assay [9], in assay [10] and in assay [11] was “inactive” in each case. Besides, the Potency entry in [12], in assay [13], in assay [14] and in assay [15] was “inactive” in each case.

In the case of `COc1ccc2c(c1O)-c1cccc3c1[C@@H](C2)N(C)CC3`, the activation in [1] was -2.98%. The Potency entry in assay [2] and in [3] was “inactive” in each case.

As for `CC(C)NC(C)Cc1ccc(I)cc1` (centres undefined), the activation in [1] is -3.39%. Further, the Potency entry in [2], in assay [3] and in [9] was “inactive” each time.

For the compound `NC(=O)CI`, the activation in assay [1] was 22%. For the same compound, the Potency result in assay [2] was “inactive”. For the same compound, the Potency is 5.01 µM (active) in assay [3], 28.3 µM (active) in [4], 6.34 µM (active) in [5] and 20.1 µM (active) in assay [7].

`NNC(=O)c1ccc(O)cc1`: in assay [1], the activation was -20.3%. Further, the Potency entry in assay [2], in assay [3] and in [9] was “inactive” in each case. The Potency in assay [4] was 8.96 µM (active).

For `CC(=O)[C@H]1CCC2C3CC[C@H]4C[C@H](O)CC[C@]4(C)C3CC[C@@]21C` (some centres undefined), the activation in [1] was -16.4%. Also, the Potency entry in assay [2], in assay [3] and in [9] was “inactive” in each case.

As for `O=C(O)Cc1cnc[nH]1`, the activation in assay [1] is -6.89%. Moreover, the Potency entry in [2] and in assay [3] was “inactive” in each case.

For `O=C1CCCN1CC#CCN1CCCC1`, in [1], the activation is -14.5%. The Potency result in assay [2], in assay [3] and in assay [9] was “inactive” each time.

Regarding `NC(=O)CN1CC(O)CC1=O` (centres undefined), the activation in [1] is -34.2%. For the same compound, the Potency entry in [2], in assay [3] and in [9] was “inactive” throughout.

Consider `C[N+]1(C)C2CCC1CC(OC(=O)C(CO)c1ccccc1)C2` (centres undefined), for which, in assay [1], the activation was -2.46% and -16.7%. The Potency entry in assay [2], in assay [3] and in assay [9] was “inactive” in each case.

With `CN(C(=O)Cc1ccc(Cl)c(Cl)c1)C(CN1CCCC1)c1cccc(OCC(=O)O)c1` (centres undefined), in assay [1], the activation is -43.2%. Moreover, the Potency entry in assay [2], in assay [3] and in [9] was “inactive” throughout.

Consider `COC(=O)N1CCN(C(=O)Cc2ccc(Cl)c(Cl)c2)C(CN2CCCC2)C1` (centres undefined), for which, in [1], the activation is 5.56%. Besides, the Potency result in [2], in [3] and in [9] was “inactive” throughout.

Regarding `c1ccc2c(c1)OCC(C1=NCCN1)O2` (centres undefined), the activation in assay [1] was -26.9%. Also, in [2], the Potency was 30.1 µM (active). In addition, the Potency result in [3] and in assay [9] was “inactive” in each case.

Regarding `Oc1ccc2c3c1O[C@H]1c4[nH]c5c(c4C[C@@]4(O)[C@@H](C2)N(CC2CC2)CC[C@]314)C[C@@]1(O)[C@H]2Cc3ccc(O)c4c3[C@@]1(CCN2CC1CC1)[C@H]5O4`, the activation in assay [1] is 26.8% and -10.8%. The Potency result in assay [2], in assay [3] and in [9] was “inactive” throughout.

`Cc1sc2ccccc2c1CC1=NCCN1`: the activation in [1] was -35.5%. Also, the Potency result in assay [2], in assay [3] and in assay [9] was “inactive” each time.

For the compound `CCCN(CCC)[C@@H]1CCc2cccc(O)c2C1`, in assay [1], the activation was 20%. For the same compound, the Potency entry in assay [2], in [3] and in assay [9] was “inactive” throughout.

In the case of `CC[C@@H](C(N)=O)N1CCCC1=O`, the activation in [1] is 0.54%. In addition, the Potency entry in [2], in [3], in assay [9], in assay [12], in [13] and in [14] was “inactive” throughout. In assay [15], the Potency result is “inactive”.

Regarding `CC(CCc1ccccc1)NC(C)C(O)c1ccc(O)cc1` (centres undefined), the activation in assay [1] is -7.34% and 8.98%. Further, the Potency entry in [2], in [3] and in assay [9] was “inactive” each time.

Consider `CNCCc1c[nH]c2ccc(O)cc12`, for which the activation in assay [1] was -26.4%. The Potency entry in [2], in assay [3] and in assay [9] was “inactive” throughout.

As for `C#CCOC(=O)C1=CCCN(C)C1`, in assay [1], the activation is -28.1%. In addition, the Potency result in [2], in assay [3] and in [9] was “inactive” in each case.

For `COc1ccc2[nH]cc(CCN)c2c1`, in [1], the activation was -19.1%. Also, the Potency entry in assay [2], in assay [3] and in assay [9] was “inactive” each time.

Turning to `COc1ccc(OC)c(C(O)C(C)N)c1` (centres undefined), the activation in assay [1] is 15.6%. In addition, the Potency result in [2], in [3] and in assay [9] was “inactive” in each case.

In the case of `CN1C2CCC1CC(OC(=O)c1cc(Cl)cc(Cl)c1)C2` (centres undefined), in [1], the activation was -57.3%. In addition, the Potency entry in assay [2], in assay [3] and in assay [9] was “inactive” throughout.

As for `Cc1cccc(C)c1NC(=O)CN1CCCC1=O`, in [1], the activation is -17.7% and -15.1% and -5.58%. Moreover, the Potency result in assay [2], in assay [3], in assay [9], in assay [11], in assay [12] and in [13] was “inactive” each time. In addition, the Potency entry in assay [14] and in [15] was “inactive” each time.

On to `c1ccc(C2(c3ccccc3)CC2C2=NCCN2)cc1` (centres undefined), for which the activation in assay [1] is -13.2%. Moreover, the Potency result in [2], in assay [3] and in [9] was “inactive” in each case.

`CC(=O)[C@H]1CC[C@H]2[C@@H]3CC[C@H]4C[C@](C)(O)CC[C@]4(C)[C@H]3CC[C@]12C`: the activation in assay [1] is -8.47% and -37.3%. The Potency result in assay [2], in assay [3] and in [9] was “inactive” in each case.

Regarding `Cc1ncc(CNC(=O)N(CCCl)N=O)c(N)n1`, the activation in [1] was 6.21% and -40.8%. Besides, the Potency entry in assay [2], in [16], in assay [4], in assay [5] and in assay [7] was “inactive” each time.
